# High-throughput results as filed in PubChem BioAssay.
# TrxR1 inh – blocks rat thioredoxin reductase 1; 390,000 compounds, 1% hits; O89049; AID 588453; recombinant rTrxR1, NADPH fluorescence consumption, selenite substrate; Potency, µM (top dose mostly 114 µM), for the others: top-dose activity change, negative = inhibition, actives largely listed as inhibitors; also: potency is read from the fitted curve at half-maximal effect; nearly all actives have a fitted effect of over 65% in size
#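 Rat TrxR1 (90 nM in the dispensed reagent) was pre-reduced with 400 uM NADPH for 5 min at room temperature, then incubated with compound for 15 min. After 400 uM selenite was added, NADPH fluorescence (Ex 340/Em 450 nm) was followed for 8 min.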
# TrxR1 substrate – is turned over as a substrate by rat TrxR1 | Potency, µM (titrated, usually from 114 µM), inactives show at the highest dose activity change, negative = substrate turnover | O89049 | AID 588456 | 390,000 compounds, 0.01% hits | purified TrxR1 substrate turnover, NADPH consumption readout; also: potency is read from the fitted curve at half-maximal effect; nearly all actives have a fitted effect of over 50% in size
#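 Rat TrxR1, dispensed at 90 nM, was prereduced with 400 uM NADPH (final) for 5 min at ~22 deg C, then incubated with compound 15 min before 400 uM selenite. A first-read NADPH fluorescence drop versus no-compound background flagged substrates.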
# GALK inhibitor – inhibitors of human galactokinase | P51570 | Purified GALK, Kinase-Glo residual ATP luminescence | Potency, µM (top dose mostly 57.5 µM), for inactives: top-dose activity change, negative = inhibition, usual class: inhibitors | 270,000 compounds, 0.007% hits; also: potency is read from the fitted curve at half-maximal effect
#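 Quantitative HTS: GALK 5 nM, ATP 35 uM, galactose 100 uM, 1 h room temperature, then luciferase-based ATP detection.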
# USP1-UAF1 inh – USP1/UAF1 (human) deubiquitinase inhibition. O94782. recombinant USP1/UAF1, Ub-Rhodamine cleavage fluorescence. Potency, µM (doses to about 57.1 µM), for the others: at the top dose activity change, negative = inhibition, hits mostly inhibitors. 390,000 compounds, 0.23% hits; also: potency is read from the fitted curve at half-maximal effect; nearly all actives have a fitted effect of over 60% in size
# Target sequence (O94782 whole entry, looked up): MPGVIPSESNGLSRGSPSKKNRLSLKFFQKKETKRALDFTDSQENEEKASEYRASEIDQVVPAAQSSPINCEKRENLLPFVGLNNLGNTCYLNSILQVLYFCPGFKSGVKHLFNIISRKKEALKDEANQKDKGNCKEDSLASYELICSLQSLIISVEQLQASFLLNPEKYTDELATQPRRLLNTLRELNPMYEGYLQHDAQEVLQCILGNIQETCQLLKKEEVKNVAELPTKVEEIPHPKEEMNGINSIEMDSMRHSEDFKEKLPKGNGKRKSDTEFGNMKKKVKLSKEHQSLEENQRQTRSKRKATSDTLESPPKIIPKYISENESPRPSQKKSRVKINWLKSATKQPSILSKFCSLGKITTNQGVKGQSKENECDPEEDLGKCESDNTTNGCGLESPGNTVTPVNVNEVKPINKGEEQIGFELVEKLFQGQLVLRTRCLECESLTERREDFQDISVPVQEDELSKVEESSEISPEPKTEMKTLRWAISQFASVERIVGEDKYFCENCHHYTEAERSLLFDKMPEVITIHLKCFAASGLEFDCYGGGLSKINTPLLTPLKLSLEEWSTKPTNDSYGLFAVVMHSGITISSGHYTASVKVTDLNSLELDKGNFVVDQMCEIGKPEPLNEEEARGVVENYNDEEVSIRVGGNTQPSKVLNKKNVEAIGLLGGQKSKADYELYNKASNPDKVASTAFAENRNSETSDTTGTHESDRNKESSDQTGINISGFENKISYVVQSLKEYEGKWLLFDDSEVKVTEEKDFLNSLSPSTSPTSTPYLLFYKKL
#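 High-throughput fluorogenic screen: 1nM USP1/UAF1 complex, Ub-Rho substrate 150nM final, 50mM HEPES pH 7.8 with 0.5mM EDTA, 0.1 mg/ml BSA, 1mM TCEP and 0.01% Tween-20.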
# Coupling enz – counter-screen for Giardia aldolase inhibitors: coupling enzyme system. 290,000 compounds, 0.67% hits. AID 2472. coupling enzyme system counterscreen, AmpLite Red fluorescence. activity change, negative = inhibition, % at 58.2 µM, hits read low; in the data active = activity change below about -30%
#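 Coupling enzymes only (glyceraldehyde-3-phosphate) + compound, at 57.5 uM final, 10 min RT; add substrate/coupling/AmpLite Red mix, 20 min RT; fluorescence ex 525/em 598 nm. Actives flag coupling-system interference.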
# Numbers without * were called inactive; ? = inconclusive; . = no result shown; [ ] = another dose, or the depositor's remark. Compounds with a hit are over-represented: about 1.5% of the library has one in this group of screens. Unless noted, calls follow the shape of the dose curve; as a rule, active = well fitted curve in the direction sought with a large enough effect; inconclusive = small, poorly fitted or top-dose-only effect, or another doubt; inactive = no such curve, though single readings can be large; an effect the other way counts as inactive or inconclusive. % is scaled to controls: 0 for no effect and ±100 for the full control effect.
SMILES,TrxR1 inh,TrxR1 substrate,GALK inhibitor,USP1-UAF1 inh,Coupling enz
Cc1cccc2cc3c(nc12)SC(=NCC1CCCO1)N(Cc1ccco1)C3 (stereo not given),3.5µM*,100%,2%,-13%,7
O=C(COc1ccc(F)cc1)c1c(O)cc(O)cc1O,7.1µM*,-10%,0%,3%,1
O=C(Nc1ccccc1)c1ccc(-n2nncc2-c2ccccc2)cc1,14%,0%,.,.,.
Cc1ccc2[nH]cc(C(O)c3c[nH]c4ccc(C)cc34)c2c1,12%,0%,.,.,.
O=C(Cc1cc(=O)[nH][nH]1)N/N=C/c1c(Cl)cccc1Cl,45µM*,-7%,-3%,-5%,1
COc1ccc(Nc2oc(COc3ccccc3OC)nc2C#N)cc1,45µM*,-7%,0%,-21%,-3
CC(=O)C1=C(O)C(=O)N(CCN2CCOCC2)C1c1ccccc1 (stereo not given),50µM*,-3%,-4%,-14%,0
CCN(CC)C(=O)c1cc([N+](=O)[O-])cc2c1-c1ccc([N+](=O)[O-])cc1C2=C(C#N)C#N,25µM*,-4%,3%,?,-34*
O=C1OC(Nc2ncccn2)c2ccccc21 (stereo not given),6%,-3%,1%,13%,0
COc1cc(O)c2c(c1)OC(C)(C)CC2=O,17%[57.1 µM],7%[57.1 µM],-2%,-7%,0
Cc1cc2c(=Cc3ccc(N(C)C)cc3)c3ccccc3n2[n+]1C,-36%,-20%,.,?,.
C#CCN1C(=O)C(O)(CC(=O)/C=C/C=C/c2ccccc2)c2ccccc21 (stereo not given),28µM*,-6%,7%,-19%,-3
Cc1ccc(S(=O)(=O)NC(=S)NC2CCCCC2)cc1,3.5µM*,8%,1%,-10%,6
O=C(NC(=S)NCc1ccccc1)c1ccccc1,?,5%,-1%,-24%,-1
CCCSc1nc2cc(C)c(C)cc2n1CC(O)CO (stereo not given),10%,0%,12%,-8%,1
CCC(C)(C)NC(=O)c1ccc(Sc2nncn2C)c([N+](=O)[O-])c1,3%[57.1 µM],-22%[57.1 µM],0%,-15%,-1
Cc1ccc(-c2cc(C(=O)Nc3ccccc3C)c3ccccc3n2)o1,?,28%[57.1 µM],0%,-11%,1
COc1cc2nc(N3CCOCC3)nc(NC3CCN(C)CC3)c2cc1OC,-2%,190%,.,.,.
COc1cc(O)cc2cc3c(c(O)c12)C(=O)CC(C)(O)O3 (stereo not given),50%,-10%,1%,?,-43*
Cc1ccc2cc(C(c3nnnn3Cc3ccccc3)N3CCc4ccccc43)c(=O)[nH]c2c1 (stereo not given),-24%,-2%,-4%,-25%,-7
CCOC(=O)N1CCN(CCC(=O)c2ccc(OC)cc2)CC1,3.5µM*,5%,0%,-21%,-1
O=[N+]([O-])c1cccc(NNS(=O)(=O)c2ccccc2F)c1,6%,-1%,5%,-7%,-30*
CCOc1ccc(NC2=CC(=O)CCC2)cc1,-9%,-10%,5%,-5%,-2
COC(=O)C(NNc1ccccc1)(NC(=O)c1ccc(F)cc1)C(F)(F)F (stereo not given),-12%,-1%,-1%,-18%,0
COc1ccc(C(=O)/C=C/C(=O)N(CC(=O)NC2CCCCC2)Cc2cccs2)c(O)c1,1µM*,3%,-3%,-30%,1
SMILES,TrxR1 inh,TrxR1 substrate,GALK inhibitor,USP1-UAF1 inh,Coupling enz
CC1(C)COC(c2cc([N+](=O)[O-])ccc2Cl)=N1,8%[57.1 µM],9%[57.1 µM],-3%,-17%,1
O=C(O)c1ccc(-c2nc3ccccc3s2)o1,?,51%,1%,-13%,3
CCCn1c(O)c(CN2CCCCC2)c(C)c(C#N)c1=O,-21%,9%,8%,-25%,-40*
Cc1ccc(S(=O)(=O)N2CCN(c3nc(-c4ncccn4)nc4ccccc34)CC2)cc1,5%,-2%,.,.,.
CCN1CCN(C(c2cccc(F)c2)c2c(O)cc(C)n(CCOC)c2=O)CC1 (stereo not given),11µM*,-3%[57.1 µM],.,?,.
COc1cc(CNc2ccc(O)cc2)cc(Br)c1OCc1ccccc1F,20µM*,-14%,-3%,?,-57*
Cc1cc(C(=O)c2ccc(Cl)cc2)c(NC(=O)CCl)s1,4µM*,13%[57.1 µM],-2%,-29%,4
O=C(/C=C/c1ccco1)NC(=S)Nc1cccc([N+](=O)[O-])c1,20µM*,-2%[57.1 µM],0%,0%,-1
O=C(Nc1ccc2nc3n(c(=O)c2c1)CCCCC3)c1c(F)ccc([N+](=O)[O-])c1F,50µM*,-5%,0%,-18%,.
CC(=O)n1cc(N(C(=O)CCl)c2ccccc2)c2ccccc21,0.63µM*,0%,4%,-19%,2
COC(=O)CSc1nnc(C)c(=O)[nH]1,11%,3%,-2%,0%,4
CNC(=S)NNc1nncc2ccccc12,10%[57.1 µM],2%[57.1 µM],-3%,-5%,2
Cc1ccc(N2C(=O)[C@@H]3CSC(c4ccc(F)cc4)N3C2=O)cc1 (stereo not given in full),5%,-2%,.,-7%,.
O=C(N/N=C/c1ccc2c(c1)OCO2)c1ccc(NS(=O)(=O)c2cccs2)cc1,3%[57.1 µM],3%[57.1 µM],4%,-11%,2
COc1ccc(C(C)=O)cc1CN(C)C,8.9µM*,3%,-1%,-4%,-5
COc1ccc(OC)c(-n2c(N)c(C(=O)NCC3CCCO3)c3nc4ccccc4nc32)c1 (stereo not given),13%[57.1 µM],56%[57.1 µM],0%,-15%,-6
O=C1C=C(Nc2cccnc2)c2ccccc2C1=O,-26%,-35%,.,14µM*,.
c1cc(N2CCCC2)ccc1C(c1nnnn1C1CCCCC1)N1CCOCC1 (stereo not given),7.1µM*,6%[57.1 µM],1%,-14%,-3
CC(C)CN(CC(C)C)C(=O)c1cc2c(=O)n3ccccc3nc2s1,2%[57.1 µM],32%[57.1 µM],.,-15%,2
O=C1C2C3CCCC3=C3CCCC3C2C(=O)N1c1ccccc1Cl (stereo not given),?,-5%,.,.,.
COc1ccc(N(C(=O)CCl)C(C(=O)NC2CCCCC2)c2cccnc2)cc1 (stereo not given),16µM*,2%,1%,-19%,2
CCNC(=O)COC(=O)c1cc(-c2ccco2)nc2ccccc12,11µM*,29%,.,-4%,0
COc1ccc(C(NC(=O)/C=C\c2ccco2)c2ccc(OC)c(OC)c2)cc1 (stereo not given),8.9µM*,-5%,-1%,2%,3
